Ten compounds from the supplement of paper PMC9694430 can be followed below.

What all share (experiment): thermal shift delta Tm vs DMSO control; higher = stronger stabilization (binding)
Common to all, as to details: 12.5 µM; protein concentration 2 µM

For one assay, the system named is LOC_OS01G01410-cb001. The gist of the method: (§1)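 The melting temperature shift given here is a triplicate mean, measured against protein that received only DMSO. Melting temperatures came from Boltzmann fits of differential scanning fluorimetry data on E. coli-expressed, purified rice kinase domain constructs. Each 19.5 μl well contained 2 μM kinase, 100 mM potassium phosphate pH 7.5, 150 mM NaCl, 10% glycerol, 5 × SYPRO Orange and compound in DMSO. Plates were scanned from 25°C to 95°C at 0.05°C/s.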

The next assay has as its system LOC_OS01G02750-cb003. The method in brief:
as §1

The next assay has as its system LOC_OS01G10900-cb004. The gist of the method:
as §1

A further assay concerns LOC_OS01G13800-cb001. The method in brief: as §1
The test system of a further assay is LOC_OS01G14860-cb001. The method in brief:
as §1

For the next assay, the system named is LOC_OS01G21960-cb002. The method in brief:
as §1

The subject of the next assay is LOC_OS01G39600-cb002. The gist of the method:
as §1

The next assay has as its system LOC_OS01G48390-cb002. The method in brief:
as §1

For a further assay, the system named is LOC_OS01G51400-cb002. The method in brief:
as §1

A further assay deals with T1, LOC_OS01G52050-cb004.
T1 sequence (whole entry): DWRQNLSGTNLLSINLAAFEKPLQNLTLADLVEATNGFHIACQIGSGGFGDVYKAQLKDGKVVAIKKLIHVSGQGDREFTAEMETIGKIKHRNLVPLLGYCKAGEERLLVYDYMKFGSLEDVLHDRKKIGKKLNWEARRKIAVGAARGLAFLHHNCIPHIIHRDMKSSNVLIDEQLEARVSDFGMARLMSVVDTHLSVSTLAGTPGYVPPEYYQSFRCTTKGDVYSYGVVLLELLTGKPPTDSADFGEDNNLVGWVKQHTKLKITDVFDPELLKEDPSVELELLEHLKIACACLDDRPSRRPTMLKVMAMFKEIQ
The gist of the method: as §1

In the case of `Cc1cc(F)c(Nc2ncnc3cc(OCc4ccccc4)ccc23)cc1O`, the “thermal shift delta Tm” value with LOC_OS01G01410-cb001 amounted to 0.8 °C; with LOC_OS01G02750-cb003, 2.62 °C; with LOC_OS01G10900-cb004, 0.6 °C; with LOC_OS01G13800-cb001 it was 0.61 °C; in the assay with LOC_OS01G14860-cb001 it was 0.45 °C; with LOC_OS01G21960-cb002, 1.56 °C. Besides, the “thermal shift delta Tm” value with LOC_OS01G39600-cb002 stood at 1.09 °C; in the assay on LOC_OS01G48390-cb002 it was 1.2 °C; with LOC_OS01G51400-cb002 it was 0.81 °C; in the assay with LOC_OS01G52050-cb004 it was 0.77 °C.
In the case of `COc1ccc(-c2nc(N3CCOCC3)c3sc(CN(C)c4ncc(C(=O)NO)cn4)cc3n2)cn1`, the “thermal shift delta Tm” value in the assay on LOC_OS01G01410-cb001 was 0.62 °C; with LOC_OS01G02750-cb003, 1.67 °C; in the assay with LOC_OS01G10900-cb004, 0.67 °C; with LOC_OS01G13800-cb001, 0.23 °C; in the assay with LOC_OS01G14860-cb001, 0.42 °C; in the assay on LOC_OS01G21960-cb002, 0.88 °C. For the same compound, the “thermal shift delta Tm” value is 0.28 °C with LOC_OS01G39600-cb002, 0.53 °C in the assay with LOC_OS01G48390-cb002, 0.43 °C with LOC_OS01G51400-cb002 and -0.17 °C in the assay with LOC_OS01G52050-cb004.
`Cn1ncc(Cl)c1-c1cc(C(=O)N[C@H](CN)Cc2cccc(F)c2)sc1Cl`: the “thermal shift delta Tm” value in the assay with LOC_OS01G01410-cb001 is 0.78 °C; in the assay on LOC_OS01G02750-cb003, 2.36 °C; with LOC_OS01G10900-cb004 it was 0.19 °C; with LOC_OS01G13800-cb001, -0.25 °C; in the assay with LOC_OS01G14860-cb001, 0.67 °C; in the assay on LOC_OS01G21960-cb002, 0.59 °C. Besides, the “thermal shift delta Tm” value in the assay on LOC_OS01G39600-cb002 was -0.1 °C; in the assay with LOC_OS01G48390-cb002 it was 0.28 °C; in the assay with LOC_OS01G51400-cb002, 0.18 °C; in the assay on LOC_OS01G52050-cb004, 0.5 °C.
For `CC(C)(C)c1cc(NC(=O)Nc2ccc(Oc3ccnc4[nH]c(=O)cnc34)cc2F)n(-c2ccccc2)n1`, the “thermal shift delta Tm” value in the assay with LOC_OS01G01410-cb001 is -0.24 °C; with LOC_OS01G02750-cb003, 1.82 °C; in the assay on LOC_OS01G10900-cb004, 0.63 °C; in the assay with LOC_OS01G13800-cb001, 0.95 °C; with LOC_OS01G14860-cb001 it was 6.67 °C; in the assay with LOC_OS01G21960-cb002, 0.63 °C. Moreover, the “thermal shift delta Tm” value is 0.19 °C in the assay with LOC_OS01G39600-cb002, 0.23 °C in the assay on LOC_OS01G48390-cb002, 0.46 °C with LOC_OS01G51400-cb002 and 0.84 °C with LOC_OS01G52050-cb004.
Take `COC(=O)Nc1ccc(-c2nc(N3CCOCC3)c3cnn(C4CCN(C(=O)OC)CC4)c3n2)cc1`: the “thermal shift delta Tm” value came out at 0.48 °C in the assay with LOC_OS01G01410-cb001; 0.7 °C in the assay on LOC_OS01G02750-cb003; 1.9 °C with LOC_OS01G10900-cb004; 0.44 °C with LOC_OS01G13800-cb001; 0.21 °C in the assay with LOC_OS01G14860-cb001; 0.37 °C with LOC_OS01G21960-cb002. Further, the “thermal shift delta Tm” value was -0.17 °C in the assay with LOC_OS01G39600-cb002, 0.23 °C with LOC_OS01G48390-cb002, -0.05 °C in the assay with LOC_OS01G51400-cb002 and 0.25 °C in the assay on LOC_OS01G52050-cb004.
Turning to `Cc1c(CN2CCN(C(=O)[C@H](C)O)CC2)sc2c(N3CCOCC3)nc(-c3cnc(N)nc3)nc12` [Apitolisib (GDC-0980, RG7422)], the “thermal shift delta Tm” value amounted to 0.32 °C in the assay with LOC_OS01G01410-cb001; 0.18 °C in the assay with LOC_OS01G02750-cb003; 0.13 °C in the assay with LOC_OS01G10900-cb004; 0.56 °C in the assay on LOC_OS01G13800-cb001; 0.1 °C in the assay on LOC_OS01G14860-cb001; 0.49 °C in the assay on LOC_OS01G21960-cb002. The “thermal shift delta Tm” value with LOC_OS01G39600-cb002 is 0.16 °C; with LOC_OS01G48390-cb002 it was 0.64 °C; in the assay with LOC_OS01G51400-cb002, 0.53 °C; in the assay on LOC_OS01G52050-cb004, 0.42 °C.
With `COc1cc(Nc2ncc(F)c(Nc3ccc4c(n3)N(COP(=O)(O)O)C(=O)C(C)(C)O4)n2)cc(OC)c1OC` [R788 (Fostamatinib) Disodium], the “thermal shift delta Tm” value in the assay on LOC_OS01G01410-cb001 was determined as 0.8 °C; in the assay on LOC_OS01G02750-cb003, 1.55 °C; with LOC_OS01G10900-cb004, 0.2 °C; in the assay on LOC_OS01G13800-cb001, 0.19 °C; in the assay with LOC_OS01G14860-cb001 it was 1.64 °C; in the assay with LOC_OS01G21960-cb002 it was 1.94 °C. For the same compound, the “thermal shift delta Tm” value stood at 5.17 °C in the assay on LOC_OS01G39600-cb002, 0.57 °C in the assay with LOC_OS01G48390-cb002, 0.49 °C with LOC_OS01G51400-cb002 and 1.51 °C with LOC_OS01G52050-cb004.
Regarding `C=CC(=O)Nc1ccc2ncnc(Nc3ccc(OCc4cccc(F)c4)c(Cl)c3)c2c1`, the “thermal shift delta Tm” value in the assay with LOC_OS01G01410-cb001 was 4.44 °C; in the assay on LOC_OS01G02750-cb003, 7.88 °C; in the assay with LOC_OS01G10900-cb004, 3.29 °C; with LOC_OS01G13800-cb001, 2.47 °C; in the assay with LOC_OS01G14860-cb001, 2.59 °C; in the assay on LOC_OS01G21960-cb002 it was 3.8 °C. Besides, the “thermal shift delta Tm” value in the assay with LOC_OS01G39600-cb002 stood at 3.44 °C; with LOC_OS01G48390-cb002, 3.63 °C; in the assay with LOC_OS01G51400-cb002, 0.29 °C; in the assay with LOC_OS01G52050-cb004 it was 6.13 °C.
In the case of `Cc1cnc(Nc2ccc(N3CCN(C)CC3)cc2)nc1Nc1cccc(S(=O)(=O)NC(C)(C)C)c1`, the “thermal shift delta Tm” value is 1.26 °C with LOC_OS01G01410-cb001; 0.29 °C in the assay on LOC_OS01G02750-cb003; 0.71 °C in the assay with LOC_OS01G10900-cb004; 0.25 °C in the assay on LOC_OS01G13800-cb001; 1.34 °C with LOC_OS01G14860-cb001; 2.76 °C with LOC_OS01G21960-cb002. For the same compound, the “thermal shift delta Tm” value in the assay with LOC_OS01G39600-cb002 stood at 6.04 °C; with LOC_OS01G48390-cb002 it was 1.61 °C; in the assay on LOC_OS01G51400-cb002, 0.64 °C; with LOC_OS01G52050-cb004 it was 3.19 °C.
Take `CCS(=O)(=O)N1CCN(c2ccc(Nc3ncc(C(N)=O)c(NC4CC4)n3)cc2)CC1`: the “thermal shift delta Tm” value in the assay on LOC_OS01G01410-cb001 worked out at 5.29 °C; in the assay with LOC_OS01G02750-cb003, 1.8 °C; in the assay on LOC_OS01G10900-cb004, 1.08 °C; in the assay with LOC_OS01G13800-cb001 it was 0.55 °C; in the assay with LOC_OS01G14860-cb001, 3.61 °C; in the assay on LOC_OS01G21960-cb002 it was 2.53 °C. In addition, the “thermal shift delta Tm” value with LOC_OS01G39600-cb002 was 4.63 °C; in the assay on LOC_OS01G48390-cb002 it was 1.17 °C; in the assay with LOC_OS01G51400-cb002, 1.11 °C; with LOC_OS01G52050-cb004, 5.37 °C.
